GPR151 ag = human GPR151 activation | AID 1508602 | activation, % at 11.2 µM | PathHunter beta-arrestin GPR151 cells, luminescence | 650,000 compounds, 1% hits; in the data active = activation above about 4.9%;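 note: 0% = median of compound wells and 100% = cells with positive control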
FBW7 act = human FBW7 E3 ligase activation, primary screen. Q969H0. AlphaScreen FBW7–phospho-cyclin E peptide binding, activator screen. normalized activity (activation), % at 26.1 µM. 650,000 compounds, 0.13% hits. AID 1259310; in the data active = normalized activity above about 1.9%;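 note: purified mutant Fbw7 with reduced substrate affinity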
TEAD-YAP block = TEAD-YAP interaction inhibition. HEK-TIYL cells, TEAD-Gal4/YAP UAS-luciferase luminescence. inhibition, % at 9.12 µM. 640,000 compounds, 1.4% hits. AID 1259422; in the data active = inhibition above about 32%;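 note: 0% = median of test compound wells and 100% = reference inhibitor wells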
MITF inh = inhibitors of human MITF; 650,000 compounds, 0.91% hits; AlphaScreen MITF homodimerization, bead proximity signal; O75030; AID 1259374; inhibition, % at 2.6 µM; in the data active = inhibition above about 50%;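 note: 0% = vehicle wells with protein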
GPR151 conf act = human GPR151 activation, confirmation screen; 6,700 tested, under 10 active; shares compounds with GPR151 ag; activation, % at 11.2 µM; GPR151 PathHunter beta-arrestin cells, luminescence, 90 min; % of EA-reagent control over plate median;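 active = mean percent activation across replicates above the confirmation screen cutoff of 4.91%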
GPR119 ag = GPR119 activation, counter-screen for GPR151 activators | shares compounds with GPR151 ag | GPR119 PathHunter beta-arrestin cells, luminescence, 90 min; 0 = compound-well median, 100 = enzyme-acceptor control | activation, % at 11.2 µM | 6,700 compounds, 0.3% hits | AID 1508611;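 active = mean percent activation in the counterscreen above 29.09%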;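 note: counterscreen on off-target GPR119 to flag nonselective hits from the GPR151 activator screen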
Target sequence (Q8TDV5 whole entry, looked up): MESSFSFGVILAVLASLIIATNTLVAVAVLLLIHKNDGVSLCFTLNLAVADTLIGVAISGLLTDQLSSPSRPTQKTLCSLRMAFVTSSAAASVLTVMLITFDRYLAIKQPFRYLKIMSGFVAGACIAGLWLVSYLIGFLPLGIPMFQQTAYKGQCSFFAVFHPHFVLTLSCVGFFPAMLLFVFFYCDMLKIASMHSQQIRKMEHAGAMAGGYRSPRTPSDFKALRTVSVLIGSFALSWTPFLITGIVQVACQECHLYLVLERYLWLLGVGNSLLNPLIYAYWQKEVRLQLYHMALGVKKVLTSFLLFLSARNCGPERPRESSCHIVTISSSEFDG
* marks the source's active call; other numbers are inactive results; / = no result given; ! = a repeat was not active. This is a sample that favours compounds with a hit; in the whole collection about 3.5% have one here.

SMILES | GPR151 ag | FBW7 act | TEAD-YAP block | MITF inh | GPR151 conf act | GPR119 ag
CCN(c1ccccc1)S(=O)(=O)c1ccc(=O)[nH]c1 | 6.3* | 1.0 | 10.3 | 13.0 | -1.2 | -3.1
COC(=O)c1cccc(Nc2nc(C)cc(C)n2)c1 | 12.3* | -0.2 | -26.1 | -4.9 | -0.3 | -8.8
CN(Cc1ccccc1)C(=O)C1CCN(S(=O)(=O)c2ccc3c(c2)OCC(=O)N3)CC1 | 6.7* | 0.0 | -6.1 | -7.7 | -1.3 | -6.7
CCOC(=O)c1sc2nccc3c2c1N=CN3c1ccccc1 | 5.3* | 0.1 | -13.2 | 10.6 | 0.5 | 0.2
Cc1ccc(Cn2nnc3c(=O)[nH]c(C4CCN(C(=O)c5ccco5)CC4)nc32)cc1 | 0.9 | 0.2 | 6.5 | 24.5 | / | /
COc1ccc(-c2cc(C(F)(F)F)n3nc(C(=O)NCc4cccs4)cc3n2)cc1 | 0.8 | 0.0 | -7.7 | -13.2 | / | /
c1ccc(-n2ncc3c(Nc4cccc5ccccc45)ncnc32)cc1 | 5.7* | 0.0 | -2.2 | 16.1 | -0.6 | -8.1
Cc1ccc(C(=O)Nc2nc3ccc(S(C)(=O)=O)cc3s2)cc1 | 0.5 | -0.3 | -45.5 | -10.0 | / | /
COc1cc(/C=N/n2c(-c3ccncc3)n[nH]c2=S)cc(Br)c1O | 5.0* | 0.0 | 4.4 | -7.2 | -0.5 | -7.2
Cc1nc2ccccn2c(=O)c1CCN1CCC(C(=O)c2ccc(F)cc2)CC1 | 9.9*! | 0.7 | -3.0 | 6.6 | -0.4 | -4.5
C[C@H]1Cc2c(-c3ccccc3)nc3c(c2CO1)CN(C(=O)Cc1cccs1)CC3 | -0.9 | -0.1 | / | -8.7 | / | /
OCC1(Cc2ccccc2)CCN(Cc2cccc3c2OCO3)CC1 | 5.0* | -0.1 | -4.3 | -3.2 | 0.1 | -3.2
CC(=O)Nc1ccc(S(=O)(=O)N2CCN(C3CCCC3)CC2)cc1 | 2.5 | 0.0 | 4.4 | 23.1 | / | /
CC(C)(C)NS(=O)(=O)c1ccc2nc(NC(=O)c3cccnc3)sc2c1 | 6.2* | -0.1 | -5.0 | -4.7 | 0.9 | 12.8
C(=N\Nc1nc(-c2cccnc2)nc2ccccc12)/c1cccnc1 | -0.9 | 0.1 | 14.3 | -2.0 | / | /
COCCC(=O)Nc1ccc2c(c1)CN(C(=O)c1ccc(CSC)o1)CC2 | 9.4* | 0.4 | -14.3 | 17.3 | 0.0 | 2.2
O=C(COc1ccc(Cl)cc1)N(Cc1ccccc1F)C1CCS(=O)(=O)C1 (stereo not given) | 0.8 | 0.0 | 2.1 | -1.6 | / | /
Cc1cc(NC(=O)CN2CCN(c3cccc(Cl)c3)CC2)no1 | 2.3 | 0.0 | 0.6 | -3.8 | / | /
COC(=O)c1cc(-c2c(C)nn(-c3ccccc3)c2C)n[nH]1 | -0.3 | -0.2 | -21.3 | -13.4 | / | /
O=C(O)CCC/C=C\C[C@@H]1[C@@H](/C=C/[C@H](O)CCc2ccccc2)[C@H](O)C[C@@H]1O | 5.6* | / | / | -14.7 | 1.1 | 5.5
CCOc1ccc(Br)cc1S(=O)(=O)N1CCN(CC)CC1 | 0.0 | 0.5 | 15.9 | 35.9 | / | /
O=C(NCC1(c2ccccc2)CCOCC1)c1ccccc1Br | 2.9 | -0.1 | 8.0 | -6.3 | / | /
O=C(Nc1sc2c(c1-c1nc3ccccc3s1)CCCC2)c1ccc(S(=O)(=O)N2CCOCC2)cc1 | 0.0 | -0.2 | 4.4 | -2.2 | / | /
CC(=O)c1ccc(N2C(=O)c3ccc(C(=O)OCC(=O)c4ccc([N+](=O)[O-])cc4)cc3C2=O)cc1 | 0.8 | 0.1 | 10.5 | 2.1 | / | /
COc1ccc(S(=O)(=O)n2nc(C)cc2C)cc1 | 5.0* | 0.7 | 0.3 | -0.5 | 0.0 | -2.7
SMILES | GPR151 ag | FBW7 act | TEAD-YAP block | MITF inh | GPR151 conf act | GPR119 ag
Cc1cc(C)cc(NC(=O)C2CCN(c3nnc(-n4c(C)ccc4C)s3)CC2)c1 | 5.5* | 0.0 | 5.1 | 4.8 | 0.0 | -10.1
COc1ccccc1CN1CCC2(CCC(CNC(=O)c3ccn(C)n3)O2)CC1 (stereo not given) | 6.4* | 0.2 | 3.3 | -3.0 | 0.1 | -2.5
O=C(Cn1cc2c(n1)CCCC2)NCCCN1CCN(C2CCCCC2)CC1 | 5.0* | 0.2 | 6.2 | 13.5 | 0.7 | 10.8
C=CCn1c(=O)c2ccccc2n2c(SCC(=O)Nc3ccccc3C(=O)OC)nnc12 | 5.0* | -0.1 | 1.0 | -6.9 | 0.1 | -5.6
O=C(NC(N1CCCC1)C(Cl)(Cl)Cl)c1cccc([N+](=O)[O-])c1 (stereo not given) | 0.0 | -0.2 | 5.7 | 8.9 | / | /
COc1cc(C(=O)Nc2ccc(F)cc2F)cc(OC)c1OC | -0.5 | -0.1 | -8.8 | -18.7 | / | /
CC1CCCCN1C(=O)/C=C/c1ccc(F)cc1 (stereo not given) | -1.2 | 0.8 | -51.7 | 9.0 | / | /

High-throughput results from PubChem BioAssay.
